# Screens from PubChem BioAssay.
# FLuc inh: Firefly luciferase inhibition profiling of diverse chemical library using quantitative high-throughput screening; purified P. pyralis luciferase, luminescence, biochemical; Potency, µM (titrated, usually from 115 µM), usual class: inhibitors; 2.5% of 76,000 active; further: nearly all actives have a fitted effect of over 65% in size
#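 Luminescence read by CCD imaging after purified firefly luciferase (10nM final) was added to substrate buffer holding 10uM D-luciferin and 10uM ATP, pH 7.5, pre-dosed with compound.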
# SNCA expr inhib: Primary qHTS assay for inhibitors of alpha-synuclein gene (SNCA) expression; HEK-293 SNCA-luciferase knock-in, luminescence, 24 h; Potency, µM (titrated, usually from 57.2 µM), inactives show at the top dose activity change, negative = inhibition, hits mostly inhibitors; 0.17% of 140,000 active; AID 1671194, 2021;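 further: plate controls were DMSO cells for no effect and cell-free wells for full effect; nearly all actives have a fitted effect of over 45% in size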
# HEK293 viab: GF-AFC viability counterscreen for inhibitors of alpha-synuclein gene (SNCA) expression; HEK-293-SNCA-luc viability, GF-AFC fluorescence, 24 h; Potency, µM (doses to about 57.1 µM), without a hit: at the highest dose activity change, negative = cytotoxicity, usual class: cytotoxic; 0.12% of 150,000 active;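 further: 0% = DMSO-treated cells and -100% = medium-only wells without cells; nearly all actives have a fitted effect of over 30% in size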
#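 Cytotoxicity counterscreen: after 24 h compound treatment of genome-edited SNCA-luciferase HEK-293 cells, live-cell protease substrate GF-AFC read by fluorescence after 30 min; activity scaled between DMSO (0%) and medium-only (-100%), curves Hill-fitted.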
# HEK cytotox: Cytotoxic Profiling in HEK 293 Cell Line of Diverse Libraries Using Quantitative High-Throughput Screening; 6.6% of 94,000 active; AID 1345083, 2018; HEK 293 viability, ATP luminescence (CellTiter-Glo), 48-72 h; Potency, µM (titrated, usually from 115 µM), without a hit: at the highest dose activity change, negative = cytotoxicity, most hits filed as inhibitors; further: nearly all actives have a fitted effect of over 60% in size
#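 Read-out: CellTiter-Glo ATP luminescence. Cells: HEK 293, 250 cells/well. Exposure: 48 or 72 hr, 37 degree Celsius.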
# NPR1 antag: Natriuretic polypeptide receptor (hNpr1) antagonism - Primary qHTS; Atrial natriuretic peptide receptor 1 (Homo sapiens), P16066; HEK293 hNpr1 GloSensor cGMP, ANP-stimulated luminescence; Potency, µM (doses to about 46.3 µM), for the others: at the highest dose activity change, negative = inhibition, usual class: inhibitors; 1.6% of 76,000 active; calls by dose curve; further: nearly all actives have a fitted effect of over 60% in size
# Target sequence (P16066 whole entry, looked up): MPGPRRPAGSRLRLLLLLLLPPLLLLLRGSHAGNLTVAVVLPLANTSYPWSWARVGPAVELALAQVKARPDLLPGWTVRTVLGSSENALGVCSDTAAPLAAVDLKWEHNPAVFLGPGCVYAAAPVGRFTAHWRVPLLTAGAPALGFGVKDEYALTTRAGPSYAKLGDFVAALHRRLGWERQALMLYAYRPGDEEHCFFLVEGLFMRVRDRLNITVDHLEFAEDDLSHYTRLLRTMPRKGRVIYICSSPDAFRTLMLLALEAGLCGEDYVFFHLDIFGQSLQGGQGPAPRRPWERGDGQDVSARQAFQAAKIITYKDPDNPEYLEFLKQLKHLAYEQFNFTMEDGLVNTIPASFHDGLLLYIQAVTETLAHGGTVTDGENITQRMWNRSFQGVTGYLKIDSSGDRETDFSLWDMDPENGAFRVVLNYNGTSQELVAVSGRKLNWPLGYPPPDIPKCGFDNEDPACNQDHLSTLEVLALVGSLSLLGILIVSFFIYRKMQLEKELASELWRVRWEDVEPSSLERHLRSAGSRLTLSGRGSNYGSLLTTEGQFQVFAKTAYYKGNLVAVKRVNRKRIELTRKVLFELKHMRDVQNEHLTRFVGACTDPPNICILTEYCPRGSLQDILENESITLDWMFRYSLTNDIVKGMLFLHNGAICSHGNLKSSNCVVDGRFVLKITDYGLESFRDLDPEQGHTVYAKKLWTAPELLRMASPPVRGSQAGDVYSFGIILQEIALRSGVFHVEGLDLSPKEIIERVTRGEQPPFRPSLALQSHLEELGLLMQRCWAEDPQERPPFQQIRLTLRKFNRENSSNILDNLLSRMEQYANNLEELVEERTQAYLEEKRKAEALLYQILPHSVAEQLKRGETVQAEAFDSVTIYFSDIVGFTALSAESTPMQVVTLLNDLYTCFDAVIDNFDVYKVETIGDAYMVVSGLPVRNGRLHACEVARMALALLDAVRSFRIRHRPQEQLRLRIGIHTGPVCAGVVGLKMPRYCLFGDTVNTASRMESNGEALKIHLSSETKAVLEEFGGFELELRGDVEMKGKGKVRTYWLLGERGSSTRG
#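 HEK293 cells stably expressing human Npr1 and cGMP GloSensor pGS-40F, loaded 2 h with 2% GloSensor reagent, given compound 30 min at room temperature. Luminescence read before and 20 min after 0.1 nM hNppA.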
# NIH3T3 tox: Cytotoxic Profiling in NIH 3T3 Cell Line of Diverse Libraries Using Quantitative High-Throughput Screening. NIH 3T3 viability, CellTiter-Glo ATP luminescence, 48-72 h. Potency, µM (top dose mostly 96.7 µM), without a hit: top-dose activity change, negative = cytotoxicity, hits mostly inhibitors. 4.3% of 94,000 active; further: nearly all actives have a fitted effect of over 55% in size
#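 Mouse fibroblast NIH 3T3 cells, 400 per well, received compound via pintool and were incubated for 48 or 72 hr prior to CellTiter-Glo ATP luminescence measurement.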
# * hit, by the source's call; i = inactive; u = inconclusive; x = no result shown; [ ] = dose if it differs, or a comment. Sampled rows, rich in hits. Any-hit rate of the full collection: about 7.2%. Unless noted, the call rests on the fitted dose curve; in most records, active means well fitted curve in the direction sought with a large enough effect; inconclusive means small, poorly fitted or top-dose-only effect, or another doubt; inactive means no such curve, though single readings can be large; an effect the other way counts as inactive or inconclusive. Unless noted, on the % scale 0 is the no-effect control and ±100 the full control effect; potency means the concentration at half of the fitted maximal effect.
SMILES,FLuc inh,SNCA expr inhib,HEK293 viab,HEK cytotox,NPR1 antag,NIH3T3 tox
Cc1nc(CN2C(=O)OC3(CCN(C(=O)c4cccnc4)CC3)C2(C)c2ccccc2)cs1 (stereo unspecified),i,4%,0%,i,-2%,45µM*
CO[C@H]1COCCN(C(=O)c2cc(C)oc2C(F)(F)F)C1,i,-18%[87.6 µM],2%[87.6 µM],i,2%[70.6 µM],i
CCC1Oc2ccc(NC(=O)c3ccc(F)cc3F)cc2CN(Cc2ccc(Cl)cc2)C1=O (stereo unspecified),i,-18%,-18%,u,-2%,u
CN1C[C@@H](NC(=O)c2cnccn2)C[C@H]1c1nc(-c2ccc(OC(F)(F)F)cc2)no1,i,-4%[87.6 µM],-6%[87.6 µM],89µM*,-18%[70.6 µM],u
CC(Cn1cncn1)NC(=O)c1ccc(CCC(C)(C)O)cc1 (stereo unspecified),i,11%,6%,-17%,0%,-9%
O=C(NCCc1ccc(Cl)cc1)C1CCc2nnc(C3CCN([S+](=O)([O-])c4ccccc4Cl)CC3)n21 (stereo unspecified),x,-1%,0%,-12%,x,u
COc1cccc(C(=O)N2CCCC2c2nncn2CCN(C)C)c1C (stereo unspecified),i,6%,-7%,19%,4%,i
COCCNC(=O)c1ccc2oc(-c3ccncc3Cl)nc2c1,x,u,4%[12.5 µM],u,x,-17%[138 µM]
COc1ccc(CN2CCNc3cc(Nc4cccnc4)ncc3C2)cc1O,i,17%[87.6 µM],-22%[87.6 µM],u,0%[70.6 µM],u
CC[C@H]1CN(C(=O)Nc2cccc(C(F)(F)F)c2)CC[C@H]1CC(=O)NCc1cccc2ccccc12,i,27%,4%,-11%,1%,-30%
Cc1ccc(-c2noc([C@@H]3C[C@H](NS(=O)(=O)c4ccc(F)cc4)CN3C)n2)cc1,45µM*,96%[87.6 µM],-3%[87.6 µM],u,-22%[70.6 µM],u
COc1ccccc1-c1cccc(CN2CCCC(C(=O)N3CCN(Cc4ccccc4)CC3)C2)c1 (stereo unspecified),x,-5%,-10%,40µM*,x,35µM*
Cc1ccccc1C(=O)N1CCC2(CC1)CCN(CCc1ccccc1)c1ccccc1O2,i,4%,0%,28µM*,2%,u
O=C(NCc1cccc(C(F)(F)F)c1)c1ccc2nnc(Cc3ccc(Cl)cc3)n2c1,x,u,u,32µM*,x,22µM*
COCC1CN(Cc2cccc(OC(F)(F)F)c2)CC12CCNCC2 (stereo unspecified),i,-10%,-28%,u,-6%,u
COc1ccc(Nc2ccc3c(n2)CN(Cc2ccccc2F)C(=O)CO3)cc1,i,14%[87.6 µM],u,63µM*,u,u
CCCCOC(=O)N1C[C@@H](CO)[C@@H]2Oc3c(C)cccc3[C@@H]21,x,x,x,u,x,40µM*
Cc1ccc(Nc2ccnc(N3CCCN(C(=O)Cc4cccc(Cl)c4)C3)n2)cc1,x,-4%,4%[12.5 µM],13µM*,x,28µM*
CC(C)C[C@@H]1N[C@H](C(=O)NCc2ccccc2Cl)Cc2c[nH]c3cccc1c23,i,u,u,28µM*,-20%[70.6 µM],32µM*
C=C(C)C(O)COc1ccc(CC(=O)O)cc1 (stereo unspecified),x,x,-1%,x,x,x
Cn1cccc1CNC(=O)C1c2ccccc2C(=O)N(Cc2ccccc2)C12CCCC2 (stereo unspecified),i,-16%,-8%,u,-15%,-24%
CN(Cc1ccc(OC(F)(F)F)cc1)C(=O)C1(c2ccc(Cl)cc2)CCOCC1,x,-27%,-3%,u,x,u
O=C(NCc1cccc(C(F)(F)F)c1)C1CCCN(c2ccnc3ccnn23)C1 (stereo unspecified),x,-11%,-12%,45µM*,x,u
O=c1[nH]c(C2CCCN(Cc3ccccc3C(F)(F)F)C2)nn1-c1ccc(Cl)cc1 (stereo unspecified),i,-2%,12%,u,0%,u
COC(=O)c1ccccc1NC(=O)N1CCC[C@@H](O)[C@H](NC(=O)c2ccc(OCc3c(C)noc3C)cc2)C1,i,-11%,-7%,u,-4%,40µM*
SMILES,FLuc inh,SNCA expr inhib,HEK293 viab,HEK cytotox,NPR1 antag,NIH3T3 tox
CN(C)S(=O)(=O)N1CCc2nc3cc(-c4ccccc4)[nH]n3c(=O)c2C1,0.45µM*,2%,4%,-2%,2%,-18%
CCCCc1ncc(CN(C)CC2CCCN(CCc3ccc(F)cc3)C2)[nH]1 (stereo unspecified),i,3%,-12%,40µM*,2%,u
CN(C)[S+](=O)([O-])c1ccc2c(c1)OCCN(Cc1cccnc1)C2,i,6%[87.6 µM],3%[87.6 µM],u,-16%[70.6 µM],-29%[138 µM]
OCCc1ccc(Nc2cnc3ccc(-c4cccc(CO)c4)nn23)cc1,u,-20%[87.6 µM],-4%[87.6 µM],u,-3%[70.6 µM],u
O=C(NCCc1ccc(Cl)cc1)c1ccc2nnc(-c3ccc(Cl)cc3)n2c1,x,u,-2%,u,x,u
CC(C)Cn1ccc2c(NC(=O)C[C@H]3NC(=O)c4ccccc4NC3=O)cccc21,i,3%,1%,u,-13%,28µM*
CC(c1ccon1)N(C)C(=O)c1cc(CN2CCC(Cc3ccccc3)CC2)on1 (stereo unspecified),i,u,-1%,u,2%,u
O=C(c1ccc(F)cc1)N1CCN(c2nccc(Nc3ccccc3F)n2)CC1,x,-1%,2%,40µM*,x,32µM*
CNC(=O)CCn1ncc2cc(OC3CCc4cccc(-c5cnn(C)c5)c43)ccc21 (stereo unspecified),i,u,-15%[87.6 µM],50µM*,1%[70.6 µM],u
CN(Cc1ccc(N2CCNC2=O)cc1)CC1CCCN(CCc2ccc(F)cc2)C1 (stereo unspecified),i,29%,6%,u,4%,u
Cc1noc(C)c1-c1cc2cc(CO)oc2c(-c2ccc(F)c(Cl)c2)n1,i,-25%[87.6 µM],-24%[87.6 µM],50µM*,-23%[70.6 µM],22µM*
O=C(C[C@@H]1CCNC[C@@H]1Cc1cc(CSc2ccccc2)on1)N1CCN(c2ccccc2)CC1,i,u,-19%,u,-19%,25µM*
O=C(NCCc1ccccc1)C1CCN(C(=O)c2ncn3c2COC(c2ccc(Cl)cc2)C3)CC1 (stereo unspecified),u,2%,-14%,-7%,-2%,4%
COCCN1CCOc2nc(-c3ccc(F)c(Cl)c3)ncc2C1=O,u,-14%[87.6 µM],5%[87.6 µM],u,u,u
